FMDV antiviral: High Throughput Screening for Foot and Mouth Disease Virus Antivirals; Potency, µM (series often up to 57.9 µM), hits mostly inhibitors; AID 1159524, 2015; 1.2% of 410,000 active; FMDV antiviral cell-based qHTS; calls by dose curve; tested in HEK293T cells; note: read-out not given here; nearly all actives have a fitted effect of over 45% in size
Sm TGR block: qHTS Assay for the Inhibitors of Schistosoma Mansoni Peroxiredoxins. purified TGR, DTNB reduction, TNB absorbance 405 nm. Potency, µM (series often up to 114 µM), most hits filed as inhibitors. 3% of 360,000 active. AID 485364, 2010; active = well fitted inhibition curve with a large enough effect; inconclusive = small, poorly fitted or top-dose-only effect; inactive = no such curve, though single readings can be large or run the other way; note: nearly all actives have a fitted effect of over 60% in size
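TGR 20 nM + NADPH 100 uM (dispensed conc.), cpd preinc 15 min RT; start with NADPH (500 uM addition) then DTNB (15 mM addition). Kinetic TNB absorbance, 405 nm filter. Four-parameter Hill fit across titration.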
Shiga inhibitor: A qHTS for Small Molecule Inhibitors of Shiga Toxin | Vero cells, Shiga toxin protein synthesis inhibition reporter | inhibition, % at 38.7 µM | 9.2% of 290,000 active | AID 2315, 2010; in the data active = inhibition mostly above about 28%, no sharp cut-off; inactive = mostly below about 43%
CHX counter: Cycloheximide Counterscreen for Small Molecule Inhibitors of Shiga Toxin; cell reporter, cycloheximide protein synthesis inhibition counterscreen; max response, %; 12% of 300,000 active; AID 2314, 2010; in the data active = max response mostly above about 13%, no sharp cut-off; inactive = mostly below about 14%; note: read at 38.3 µM for the half of the compounds with a filed dose
Numbers stand for hits; - = inactive; ? = inconclusive; . = not tested or not shown. Most compounds without a hit are left out; they make up all but 12% or so of the library.

SMILES	FMDV antiviral	Sm TGR block	Shiga inhibitor	CHX counter
COc1ccc(OC)c(NC(=O)C2CCN(S(=O)(=O)c3c(C)noc3/C=C/c3ccc(C)cc3)CC2)c1	-	-	.	.
Cc1[nH]c2ccccc2c1C(=O)CN1CCC2(CC1)OCCO2	-	45µM	-	-
COc1cccc(-c2ccc3ncnc(NC4CC4)c3c2)c1	-	.	.	.
COc1ccc(-n2nc(C(=O)N3CCN(c4cccc(C)c4C)CC3)c3c4ccccc4n(C)c3c2=O)cc1Cl	-	-	.	.
O=C(Nc1ccc([N+](=O)[O-])cn1)c1ccc(Br)o1	-	-	-	18
c1ccc2nc(N3CCOCC3)cnc2c1	-	-	-	17
COc1ccc(/C=C/C2=CC(C)(C)NC(=S)N2)cc1	-	2.5µM	-	-
O=C(Nc1ccc2c(c1)OCO2)Oc1ccccc1	-	-	76	38
CN(C)c1cccc(C(=O)N/N=C/c2ccoc2)c1	-	.	.	.
CCCCCCNc1ccc(C(=O)OCC)cc1	-	.	.	.
COc1cc(/C=C/c2nc(-c3ccccc3O)n[nH]2)cc(OC)c1OC	?	-	-	-
C/C(=N\NC(=O)c1ccc2c(c1)OCO2)c1ccc(NC(=O)CCCC(=O)O)cc1	-	-	57	34
CCOC(=O)N1CCc2c(sc3c2c(=O)n(CCc2ccccc2)c(=O)n3Cc2c(F)cccc2Cl)C1	-	-	.	.
CCc1ccc(S(=O)(=O)c2c[nH]c3cc(OC)c(OC)cc3c2=O)cc1	-	-	.	.
COc1cc(O)c2c(=O)c(-c3ccc(O[C@@H]4O[C@H](CO)[C@@H](O)[C@H](O)[C@H]4O)cc3)coc2c1	-	?	111.3	39.1
O=C(O)c1ccccc1SCCS(=O)(=O)c1ccc(Cl)cc1Cl	-	45µM	-	-
O=C(OCC(=O)N1CCOCC1)c1cccc(F)c1	-	-	94	48
COc1cc2nc(NCCc3ccc(Cl)cc3)n3nc(-c4ccccc4)nc3c2cc1OC	-	-	.	.
CCc1ccccc1NC(=O)Nc1nnc(N(CC)c2ccccc2)s1	-	-	.	.
Cc1ccc(Nc2nnc(SCC(=O)Nc3cccnc3Cl)s2)cc1C	-	-	51.8	27.1
CCOC(=O)c1ccc(NC(=O)c2ccc3c(c2)OCO3)cc1	-	-	-	19
C#CCNC(=O)C1=C[C@@H](c2ccccc2)C[C@@H](OCc2ccc(CO)cc2)O1	-	44.7µM	-	-
O=C(NCc1ccco1)c1sc2cc(Cl)ccc2c1Cl	.	40µM	58	34
COC(=O)c1cccc(NC2=NS(=O)(=O)c3ccccc32)c1	-	-	.	.
CCOC(=O)c1c(NC(=O)/C=C/c2ccc(C(C)C)cc2)sc2c1CCC2	-	-	.	.
SMILES	FMDV antiviral	Sm TGR block	Shiga inhibitor	CHX counter
O=C(O)Cc1ccc(C(=O)c2ccc(Cl)cc2)s1	-	-	-	-
O=C(O)c1ccccc1C(=O)c1ccc(Cl)cc1	-	-	-	-
Cc1c(C(=O)NCC(C)(C)N2CCOCC2)cnn1-c1nccc(-c2cccs2)n1	-	.	.	.
O=C1c2ccccc2C(=O)C1c1nccc2ccccc12	-	-	96.7	41.1
COC(=O)CCCC(=O)N1CCCC(C(=O)c2ccccc2SC)C1 (centres undefined)	-	-	-	-
O=[N+]([O-])c1nn(-c2ccc(Cl)cc2)n(O)c1=NCc1ccncc1	?	-	-	-
CC(=O)Nc1cccc(C(=O)N/N=C/c2ccccc2F)c1	-	-	28	46
CCCN1CCC(=NNC(=O)c2ccc(Br)o2)CC1	.	-	70	41
Fc1ccc(-c2cc(C(F)(F)C(F)F)[nH]n2)cc1	-	-	64.6	27.0
CC(/C=C/C(=O)c1ccc(C)cc1)=C\c1ccccc1	-	-	-	18
O=C1C=C(NCCc2cc(Br)c(O)c(Br)c2)C(=O)c2ncccc21	10µM	.	.	.
CCN(c1ccc(OC)cc1)S(=O)(=O)c1ccc2[nH]c3c(c2c1)CCCCC3	?	-	.	.
Cc1ccc(NC(=O)C2CC(=O)N(c3ccc(OC(C)C)cc3)C2)cc1 (centres undefined)	-	-	.	.
Cc1nn(-c2ccccc2)c(-n2cccc2)c1C(=O)NCCCN1CCN(c2ccccc2F)CC1	-	-	.	.
CCCc1nnc(N2C(=O)c3oc4ccc(F)cc4c(=O)c3C2c2ccc(C(=O)OC)cc2)s1 (centres undefined)	-	-	.	.
Cc1cccc(C(=O)Oc2ccc(/C=N/NC(=O)c3ccc(O)cc3)cc2)c1	?	-	-	25
O=C(NCc1ccco1)C1CCN(C(=O)N2CCOc3ccc(Cl)cc32)CC1	-	-	.	.
O=C(c1cnsn1)N1CCC(CO)(Cc2cccc(F)c2)CC1	-	-	67	54
COc1cc(/C=C/c2ccc3c(Br)cc(Br)c(O)c3n2)ccc1O	?	-	-	-
COc1ccc(/C=C2\COc3ccccc3C2=O)c(OC)c1	-	-	71	43
Cc1nc2ccc(NC(=O)C3COc4ccccc4O3)cc2s1 (centres undefined)	-	-	84.5	40.9
O=C(CSc1nnc(-c2ccc(Cl)cc2)o1)N1CCc2ccccc21	-	-	.	.
Cc1cc(=O)[nH]c(N/N=C/c2ccc(Cl)c([N+](=O)[O-])c2)n1	-	-	-	-
Cc1ncc(CO)c2c1Oc1nc(-c3ccccc3)nc(SCC(=O)N3CCOCC3)c1C2	-	32µM	-	-
COc1ccc(NC(=O)c2cc(-c3ccc(OC)c(OC)c3)on2)cc1OC	-	-	-	-
SMILES	FMDV antiviral	Sm TGR block	Shiga inhibitor	CHX counter
O=c1[nH]c(CSc2ccccn2)nc2ccccc12	-	-	119.5	42.7
O=c1c(-c2ccc(O)cc2)coc2cc(OC3OC(CO)C(O)C(O)C3O)ccc12 (centres undefined)	-	-	42.5	19.8
CN(C(=O)COC(=O)CNC(=O)c1sc2ccccc2c1Cl)C1CCS(=O)(=O)C1 (centres undefined)	-	.	.	.
Cc1ccc(NC(=O)CCC(=O)c2cccs2)c(Br)c1	-	-	115	36
Cc1ccc(C(=O)Nc2c(-c3ccccc3)nc3ccccn23)cc1	-	-	.	.
CCOc1ccc(CCNC(=O)Cn2ncn3c(cc4sc(C)cc43)c2=O)cc1OCC	-	-	.	.
CC(=O)c1c(C)[nH]c(C(=O)OCC(=O)Nc2ccc(Cl)cc2[N+](=O)[O-])c1C	?	-	-	-
O=C1/C(=C\c2ccccc2)CCC/C1=C/c1ccccc1	-	.	.	.
CCOC(=O)c1c(C)oc2c1c(C(c1ccncc1)N1CCOCC1)c(O)c1ccccc12 (centres undefined)	-	1.3µM	100	51
Cc1ccc(C2CC(c3ccco3)n3ncnc3N2)cc1 (centres undefined)	-	-	-	-
Cc1ccc(S(=O)(=O)NCCc2cn3c(C)csc3n2)cc1	-	-	.	.

Compound activity from PubChem BioAssay.
